# Results: the supplement of paper PMC8728848
# The full list was thinned out, with the strongest signals kept by preference.
# B1: WGA (Triticum vulgare) (protein)
# chain: QRCGEQGSNMECPNNLCCSQYGYCGMGGDYCGKGCQNGACWTSKRCGSQAGGATCPNNHCCSQYGHCGFGAEYCGAGCQGGPCRADIKCGSQSGGKLCPNNLCCSQWGFCGLGSEFCGGGCQSGACSTDKPCGKDAGGRVCTNNYCCSKWGSCGIGPGYCGAGCQSGGCDAVFAGAITANSTLLAE
# Key:
# Test in all cases: glycan array binding signal (z-score within array); higher = stronger binding
# Conditions in all cases: glycan notation: IUPAC condensed, linker removed
# [1] = biological target: Fuc(a1-2)Gal(b1-3)GlcNAc(b1-3)[Fuc(a1-2)Gal(b1-3)GlcNAc(b1-6)]GalNAc
# Method in brief: (§1)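 Glycan array data came from 3228 arrays in the Consortium for Functional Glycomics database, and only arrays with an available protein sequence were kept. Glycan names were put into IUPAC-condensed notation, and columns mapping to the same glycan were averaged. The binding signal is a within-array Z-score, averaged across arrays of one protein sequence run at different concentrations or buffers and across linkers. A negative Z-score can be read as non-binding.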
# [2] = biological target: Fuc(a1-2)Gal(b1-4)Fuc(a1-3)]GlcNAc(b1-2)Man(a1-3)[Fuc(a1-2)Gal(b1-4)[Fuc(a1-3)]GlcNAc(b1-2)Man(a1-6)]Man(b1-4)GlcNAc(b1-4)GlcNAc
# Method in brief: as §1
# [3] = biological target: Fuc(a1-2)Gal(b1-4)GlcNAc(b1-2)Man(a1-3)[Fuc(a1-2)Gal(b1-4)GlcNAc(b1-2)Man(a1-6)]Man(b1-4)GlcNAc(b1-4)GlcNAc
# Method in brief: as §1
# [4] = biological target: Fuc(a1-2)Gal(b1-4)[Fuc(a1-3)]GlcNAc(b1-2)Man(a1-3)[Fuc(a1-2)Gal(b1-4)[Fuc(a1-3)]GlcNAc(b1-2)Man(a1-6)]Man(b1-4)GlcNAc(b1-4)[Fuc(a1-6)]GlcNAc
# Method in brief: as §1
# [5] = biological target: Fuc(a1-2)Gal(b1-4)[Fuc(a1-3)]GlcNAc(b1-3)Gal(b1-4)[Fuc(a1-3)]GlcNAc
# Method in brief: as §1
# [6] = biological target: Fuc(a1-2)[Gal(a1-3)]Gal(b1-3)GalNAc(b1-3)Gal(a1-4)Gal(b1-4)Glc
# Method in brief: as §1
# [7] = biological target: Fuc(a1-2)[Gal(a1-3)]Gal(b1-4)Glc
# Method in brief: as §1
# [8] = biological target: Fuc(a1-2)[Gal(a1-3)]Gal(b1-4)[Fuc(a1-3)]Glc
# Method in brief: as §1
# [9] = biological target: Fuc(a1-2)[GalNAc(a1-3)]Gal
# Method in brief: as §1
# [10] = biological target: Fuc(a1-2)[GalNAc(a1-3)]Gal(b1-3)GlcNAc(b1-3)GalNAc
# Method in brief: as §1
# [11] = biological target: Fuc(a1-2)[GalNAc(a1-4)]Gal(b1-4)GlcNAc
# Method in brief: as §1
# [12] = biological target: Fuc(a1-3)[Gal(b1-4)]GlcNAc(b1-3)Gal(b1-4)[Fuc(a1-3)]GlcNAc
# Method in brief: as §1
# [13] = biological target: Gal(b1-3)GalNAc(b1-3)Gal(a1-4)Gal(b1-4)Glc
# Method in brief: as §1
# [14] = biological target: Gal(b1-3)GlcNAc(b1-3)Gal(b1-4)Glc
# Method in brief: as §1
# [15] = biological target: Gal(b1-3)[Fuc(a1-4)]GlcNAc(b1-2)Man(a1-3)[Gal(b1-3)[Fuc(a1-4)]GlcNAc(b1-2)Man(a1-6)]Man(b1-4)GlcNAc(b1-4)[Fuc(a1-6)]GlcNAc
# Method in brief: as §1
# [16] = biological target: Gal(b1-4)GlcNAc(b1-3)Gal(b1-4)Glc
# Method in brief: as §1
# [17] = biological target: Gal(b1-4)GlcNAc(b1-3)Gal(b1-4)GlcNAc(b1-2)[Gal(b1-4)GlcNAc(b1-3)Gal(b1-4)GlcNAc(b1-6)]Man(a1-6)[Gal(b1-4)GlcNAc(b1-3)Gal(b1-4)GlcNAc(b1-2)Man(a1-3)]Man(b1-4)GlcNAc(b1-4)[Fuc(a1-6)]GlcNAc
# Method in brief: as §1
# [18] = biological target: Gal(b1-4)GlcNAc(b1-3)Gal(b1-4)GlcNAc(b1-3)Gal(b1-4)GlcNAc(b1-3)Gal(b1-4)GlcNAc(b1-2)[Gal(b1-4)GlcNAc(b1-3)Gal(b1-4)GlcNAc(b1-3)Gal(b1-4)GlcNAc(b1-3)Gal(b1-4)GlcNAc(b1-6)]Man(a1-6)[Gal(b1-4)GlcNAc(b1-3)Gal(b1-4)GlcNAc(b1-3)Gal(b1-4)GlcNAc(b1-3)Gal(b1-4)GlcNAc(b1-2)Man(a1-3)]Man(b1-4)GlcNAc(b1-4)[Fuc(a1-6)]GlcNAc
# Method in brief: as §1
# [19] = biological target: Gal(b1-4)GlcNAc(b1-3)Gal(b1-4)GlcNAc(b1-3)Gal(b1-4)GlcNAc(b1-3)Gal(b1-4)GlcNAc(b1-3)Gal(b1-4)GlcNAc(b1-2)[Gal(b1-4)GlcNAc(b1-3)Gal(b1-4)GlcNAc(b1-3)Gal(b1-4)GlcNAc(b1-3)Gal(b1-4)GlcNAc(b1-3)Gal(b1-4)GlcNAc(b1-6)]Man(a1-6)[Gal(b1-4)GlcNAc(b1-3)Gal(b1-4)GlcNAc(b1-3)Gal(b1-4)GlcNAc(b1-3)Gal(b1-4)GlcNAc(b1-3)Gal(b1-4)GlcNAc(b1-2)Man(a1-3)]Man(b1-4)GlcNAc(b1-4)[Fuc(a1-6)]GlcNAc
# Method in brief: as §1
# [20] = biological target: Gal(b1-4)GlcNAc(b1-3)[Fuc(a1-3)GlcNAc(b1-6)]Gal(b1-4)Glc
# Method in brief: as §1
# [21] = biological target: Gal6P(b1-4)GlcNAc
# Method in brief: as §1
# [22] = biological target: Gal6S(b1-4)GlcNAc6S
# Method in brief: as §1
# [23] = biological target: GalNAc(b1-3)Gal(a1-6)Gal(b1-4)Glc
# Method in brief: as §1
# [24] = biological target: GalNAc(b1-4)GlcNAc
# Method in brief: as §1
# [25] = biological target: GalNAc(b1-4)GlcNAc(b1-2)Man
# Method in brief: as §1
# [26] = biological target: GalNAc(b1-4)GlcNAc(b1-3)GalNAc(b1-4)GlcNAc
# Method in brief: as §1
# [27] = biological target: Glc(b1-4)Glc
# Method in brief: as §1
# [28] = biological target: GlcNAc(a1-4)Gal(b1-4)GlcNAc
# Method in brief: as §1
# [29] = biological target: GlcNAc(a1-4)Gal(b1-4)GlcNAc(b1-3)Gal(b1-4)Glc
# Method in brief: as §1
# [30] = biological target: GlcNAc(a1-4)Gal(b1-4)GlcNAc(b1-3)Gal(b1-4)GlcNAc(b1-3)Gal(b1-4)GlcNAc
# Method in brief: as §1
# [31] = biological target: GlcNAc(b1-3)Gal(b1-4)GlcNAc(b1-2)Man(a1-3)[GlcNAc(b1-3)Gal(b1-4)GlcNAc(b1-2)Man(a1-6)]Man(b1-4)GlcNAc(b1-4)[Fuc(a1-6)]GlcNAc
# Method in brief: as §1
# [32] = biological target: GlcNAc(b1-3)Gal(b1-4)GlcNAc(b1-3)Gal(b1-4)GlcNAc
# Method in brief: as §1
# [33] = biological target: GlcNAc(b1-3)Gal(b1-4)GlcNAc(b1-3)GalNAc
# Method in brief: as §1
# [34] = biological target: GlcNAc(b1-4)GlcNAc(b1-4)GlcNAc
# Method in brief: as §1
# [35] = biological target: GlcNAc(b1-4)GlcNAc(b1-4)GlcNAc(b1-4)GlcNAc(b1-4)GlcNAc
# Method in brief: as §1
# [36] = biological target: GlcNAc(b1-4)GlcNAc(b1-4)GlcNAc(b1-4)GlcNAc(b1-4)GlcNAc(b1-4)GlcNAc
# Method in brief: as §1
# [37] = biological target: Neu5Ac(a2-3)Gal(b1-4)GlcNAc(b1-2)Man
# Method in brief: as §1
# [38] = biological target: Neu5Ac(a2-3)Gal(b1-4)GlcNAc(b1-3)Gal(b1-4)GlcNAc(b1-3)GalNAc
# Method in brief: as §1
# [39] = biological target: Neu5Ac(a2-3)Gal(b1-4)GlcNAc(b1-3)Gal(b1-4)GlcNAc(b1-3)[Neu5Ac(a2-3)Gal(b1-4)GlcNAc(b1-3)Gal(b1-4)GlcNAc(b1-6)]GalNAc
# Method in brief: as §1
# [40] = biological target: Neu5Ac(a2-6)Gal(b1-4)GlcNAc(b1-2)[Neu5Ac(a2-6)Gal(b1-4)GlcNAc(b1-4)]Man(a1-3)[GlcNAc(b1-4)][Neu5Ac(a2-6)Gal(b1-4)GlcNAc(b1-2)[Neu5Ac(a2-6)Gal(b1-4)GlcNAc(b1-6)]Man(a1-6)]Man(b1-4)GlcNAc(b1-4)GlcNAc
# Method in brief: as §1
# [41] = biological target: Neu5Ac(a2-6)Gal(b1-4)GlcNAc(b1-3)Gal(b1-4)GlcNAc(b1-6)[Gal(b1-3)]GalNAc
# Method in brief: as §1
# [42] = biological target: Neu5Ac(a2-6)Gal(b1-4)GlcNAc(b1-6)GalNAc
# Method in brief: as §1
# [43] = biological target: Neu5Ac(a2-6)Gal(b1-4)GlcNAc6S
# Method in brief: as §1
# [44] = biological target: Neu5Ac(a2-6)GlcNAc(b1-4)GlcNAc(b1-4)GlcNAc
# Method in brief: as §1
# [45] = biological target: Neu5Ac(a2-8)Neu5Ac(a2-8)Neu5Ac(a2-3)Gal(b1-4)Glc
# Method in brief: as §1
# [46] = biological target: Neu5Gc(a2-6)GalNAc
# Method in brief: as §1
binder,measurement,setting,value
B1,glycan array binding signal (z-score),[1],-0.344
same,glycan array binding signal (z-score),[2],-0.173
same,glycan array binding signal (z-score),[3],-0.197
same,glycan array binding signal (z-score),[4],-0.297
same,glycan array binding signal (z-score),[5],-0.365
same,glycan array binding signal (z-score),[6],-0.364
same,glycan array binding signal (z-score),[7],-0.359
same,glycan array binding signal (z-score),[8],-0.309
same,glycan array binding signal (z-score),[9],-0.082
same,glycan array binding signal (z-score),[10],-0.299
same,glycan array binding signal (z-score),[11],3
same,glycan array binding signal (z-score),[12],-0.381
same,glycan array binding signal (z-score),[13],-0.328
same,glycan array binding signal (z-score),[14],-0.373
same,glycan array binding signal (z-score),[15],-0.172
same,glycan array binding signal (z-score),[16],-0.341
same,glycan array binding signal (z-score),[17],-0.132
same,glycan array binding signal (z-score),[18],0.022
same,glycan array binding signal (z-score),[19],0.244
same,glycan array binding signal (z-score),[20],-0.275
same,glycan array binding signal (z-score),[21],-0.418
same,glycan array binding signal (z-score),[22],-0.371
same,glycan array binding signal (z-score),[23],-0.316
same,glycan array binding signal (z-score),[24],2.78
same,glycan array binding signal (z-score),[25],2.71
same,glycan array binding signal (z-score),[26],2.8
same,glycan array binding signal (z-score),[27],-0.351
same,glycan array binding signal (z-score),[28],2.77
same,glycan array binding signal (z-score),[29],2.56
same,glycan array binding signal (z-score),[30],3.16
same,glycan array binding signal (z-score),[31],1.15
same,glycan array binding signal (z-score),[32],1.71
same,glycan array binding signal (z-score),[33],-0.359
same,glycan array binding signal (z-score),[34],3.8
same,glycan array binding signal (z-score),[35],5.62
same,glycan array binding signal (z-score),[36],5.15
same,glycan array binding signal (z-score),[37],-0.304
same,glycan array binding signal (z-score),[38],-0.353
same,glycan array binding signal (z-score),[39],-0.001
same,glycan array binding signal (z-score),[40],-0.366
same,glycan array binding signal (z-score),[41],-0.248
same,glycan array binding signal (z-score),[42],-0.307
same,glycan array binding signal (z-score),[43],-0.359
same,glycan array binding signal (z-score),[44],3.14
same,glycan array binding signal (z-score),[45],-0.35
same,glycan array binding signal (z-score),[46],-0.324
